Only a selection was taken, and the strongest signals are over-represented in it overall.
What was measured:
Experiment in all cases: glycan array binding signal (z-score within array); higher = stronger binding
Details in all cases: glycan notation: IUPAC condensed, linker removed
[1] = molecular target: GlcNAc(b1-3)Gal(b1-4)GlcNAc(b1-3)Gal(b1-4)GlcNAc(b1-3)Gal(b1-4)GlcNAc(b1-2)Man(a1-3)[GlcNAc(b1-3)Gal(b1-4)GlcNAc(b1-3)Gal(b1-4)GlcNAc(b1-3)Gal(b1-4)GlcNAc(b1-2)Man(a1-6)]Man(b1-4)GlcNAc(b1-4)[Fuc(a1-6)]GlcNAc
Method in brief: (§1)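 Glycan array data came from 3228 arrays in the Consortium for Functional Glycomics database, and only arrays with an available protein sequence were kept. Glycan names were put into IUPAC-condensed notation, and columns mapping to the same glycan were averaged. The binding signal is a within-array Z-score, averaged across arrays of one protein sequence run at different concentrations or buffers and across linkers. A negative Z-score can be read as non-binding.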

[2] = molecular target: GlcNAc(b1-3)Gal(b1-4)GlcNAc(b1-3)Gal(b1-4)GlcNAc(b1-3)Gal(b1-4)GlcNAc(b1-3)Gal(b1-4)GlcNAc(b1-2)Man(a1-3)[GlcNAc(b1-3)Gal(b1-4)GlcNAc(b1-3)Gal(b1-4)GlcNAc(b1-3)Gal(b1-4)GlcNAc(b1-3)Gal(b1-4)GlcNAc(b1-2)Man(a1-6)]Man(b1-4)GlcNAc(b1-4)GlcNAc
Method in brief: as §1

[3] = molecular target: GlcNAc(b1-3)Gal(b1-4)GlcNAc(b1-3)Gal(b1-4)GlcNAc(b1-3)GalNAc
Method in brief: as §1

[4] = molecular target: Man(a1-2)Man(a1-2)Man(a1-6)[Man(a1-3)]Man
Method in brief: as §1

Man(a1-2)Man(a1-3)Man = molecular target: Man(a1-2)Man(a1-3)Man
Method in brief: as §1

[5] = molecular target: Man(a1-2)Man(a1-3)[Man(a1-2)Man(a1-6)]Man
Method in brief: as §1

[6] = molecular target: Man(a1-2)Man(a1-3)[Man(a1-2)Man(a1-6)]Man(a1-6)[Man(a1-2)Man(a1-2)Man(a1-3)]Man
Method in brief: as §1

[7] = molecular target: Man(a1-2)Man(a1-3)[Man(a1-2)Man(a1-6)]Man(a1-6)[Man(a1-2)Man(a1-2)Man(a1-3)]Man(b1-4)GlcNAc(b1-4)GlcNAc
Method in brief: as §1

[8] = molecular target: Man(a1-2)Man(a1-3)[Man(a1-6)]Man(a1-6)[Man(a1-2)Man(a1-3)]Man(b1-4)GlcNAc(b1-4)GlcNAc
Method in brief: as §1

[9] = molecular target: Man(a1-2)Man(a1-6)[Man(a1-3)]Man(a1-6)[Man(a1-2)Man(a1-2)Man(a1-3)]Man
Method in brief: as §1

[10] = molecular target: Man(a1-2)Man(a1-6)[Man(a1-3)]Man(a1-6)[Man(a1-2)Man(a1-2)Man(a1-3)]Man(b1-4)GlcNAc(b1-4)GlcNAc
Method in brief: as §1

[11] = molecular target: Man(a1-3)[Man(a1-6)]Man(a1-6)[Man(a1-2)Man(a1-3)]Man(b1-4)GlcNAc(b1-4)GlcNAc
Method in brief: as §1

[12] = molecular target: Man(a1-3)[Man(a1-6)]Man(b1-4)GlcNAc(b1-4)GlcNAc
Method in brief: as §1

[13] = molecular target: Man(a1-3)[Man(a1-6)]Man(b1-4)GlcNAc(b1-4)[Fuc(a1-6)]GlcNAc
Method in brief: as §1

[14] = molecular target: Neu5Ac(a2-3)Gal(b1-3)GalNAc6S
Method in brief: as §1

[15] = molecular target: Neu5Ac(a2-3)Gal(b1-3)GlcNAc(b1-6)GalNAc
Method in brief: as §1

[16] = molecular target: Neu5Ac(a2-3)Gal(b1-3)[GlcNAc(b1-6)]GalNAc
Method in brief: as §1

[17] = molecular target: Neu5Ac(a2-3)Gal(b1-3)]Neu5Ac(a2-3)Gal(b1-4)]GlcNAc
Method in brief: as §1

[18] = molecular target: Neu5Ac(a2-3)Gal(b1-4)GlcNAc(b1-2)[Neu5Ac(a2-3)Gal(b1-4)GlcNAc(b1-4)]Man(a1-3)[GlcNAc(b1-4)][Neu5Ac(a2-3)Gal(b1-4)GlcNAc(b1-4)Man(a1-6)]Man(b1-4)GlcNAc(b1-4)GlcNAc
Method in brief: as §1

[19] = molecular target: Neu5Ac(a2-3)Gal(b1-4)GlcNAc(b1-3)Gal(b1-4)GlcNAc(b1-2)Man(a1-3)[Neu5Ac(a2-3)Gal(b1-4)GlcNAc(b1-3)Gal(b1-4)GlcNAc(b1-2)Man(a1-6)]Man(b1-4)GlcNAc(b1-4)GlcNAc
Method in brief: as §1

[20] = molecular target: Neu5Ac(a2-3)[GalNAc(b1-4)]Gal(b1-4)Glc
Method in brief: as §1

[21] = molecular target: Neu5Ac(a2-3)[GalNAc(b1-4)]Gal(b1-4)GlcNAc
Method in brief: as §1

[22] = molecular target: Neu5Ac(a2-6)Gal(b1-4)GlcNAc(b1-2)Man(a1-6)[Man(a1-3)]Man(b1-4)GlcNAc(b1-4)GlcNAc
Method in brief: as §1

[23] = molecular target: Neu5Ac(a2-6)Gal(b1-4)GlcNAc(b1-3)Gal(b1-4)GlcNAc
Method in brief: as §1

[24] = molecular target: Neu5Ac(a2-6)Gal(b1-4)GlcNAc(b1-3)Gal(b1-4)GlcNAc(b1-3)GalNAc
Method in brief: as §1

[25] = molecular target: Neu5Ac(a2-6)Gal(b1-4)GlcNAc(b1-3)Gal(b1-4)GlcNAc(b1-3)[Neu5Ac(a2-6)Gal(b1-4)GlcNAc(b1-3)Gal(b1-4)GlcNAc(b1-6)]GalNAc
Method in brief: as §1

Neu5Ac(a2-6)GalNAc = molecular target: Neu5Ac(a2-6)GalNAc
Method in brief: as §1

[26] = molecular target: Neu5Ac(a2-6)GalNAc(b1-4)GlcNAc
Method in brief: as §1

[27] = molecular target: Neu5Ac(a2-8)Neu5Ac(a2-3)Gal(b1-3)GalNAc(b1-4)[Neu5Ac(a2-3)]Gal(b1-4)Glc
Method in brief: as §1

[28] = molecular target: Neu5Ac(a2-8)Neu5Ac(a2-8)Neu5Ac(a2-3)Gal(b1-4)Glc
Method in brief: as §1

Neu5Gc(a2-3)Gal(b1-4)Glc = molecular target: Neu5Gc(a2-3)Gal(b1-4)Glc
Method in brief: as §1

B1: Banana lectin (Musa acuminata) (protein)
chain: MNGAIKVGAWGGNGGSAFDMGPAYRIISVKIFSGDVVDGVDVTFTYYGKTETRHYGGSGGTPHEIVLQEGEYLVGMAGEVANYHGAVVLGKLGFSTNKKAYGPFGNTGGTPFSLPIAAGKISGFFGRGGKFLDAIGVYLEPLEHHHHHH
[1]
  glycan array binding signal (z-score): -0.122
[2]
  glycan array binding signal (z-score): -0.165
[3]
  glycan array binding signal (z-score): -0.184
[4]
  glycan array binding signal (z-score): 6.19
Man(a1-2)Man(a1-3)Man
  glycan array binding signal (z-score): 2.25
[5]
  glycan array binding signal (z-score): 4.51
[6]
  glycan array binding signal (z-score): 5.96
[7]
  glycan array binding signal (z-score): 2.62
[8]
  glycan array binding signal (z-score): 8.11
[9]
  glycan array binding signal (z-score): 3.34
[10]
  glycan array binding signal (z-score): 6.29
[11]
  glycan array binding signal (z-score): 13.1
[12]
  glycan array binding signal (z-score): 4.01
[13]
  glycan array binding signal (z-score): 2.88
[14]
  glycan array binding signal (z-score): -0.237
[15]
  glycan array binding signal (z-score): -0.288
[16]
  glycan array binding signal (z-score): -0.214
[17]
  glycan array binding signal (z-score): -0.223
[18]
  glycan array binding signal (z-score): -0.225
[19]
  glycan array binding signal (z-score): -0.167
[20]
  glycan array binding signal (z-score): -0.132
[21]
  glycan array binding signal (z-score): -0.169
[22]
  glycan array binding signal (z-score): 3.56
[23]
  glycan array binding signal (z-score): -0.226
[24]
  glycan array binding signal (z-score): -0.223
[25]
  glycan array binding signal (z-score): -0.161
Neu5Ac(a2-6)GalNAc
  glycan array binding signal (z-score): -0.204
[26]
  glycan array binding signal (z-score): -0.221
[27]
  glycan array binding signal (z-score): -0.192
[28]
  glycan array binding signal (z-score): -0.139
Neu5Gc(a2-3)Gal(b1-4)Glc
  glycan array binding signal (z-score): -0.209

— the supplement of paper PMC8728848
